Assay outcomes (PubChem)
hcDAF12 agonist: activates DAF-12 receptor from parasite H. contortus; HEK293 hcDAF-12 lit1-tk-luc reporter, luminescence; 0% DMSO, 100% Δ7-dafachronic acid; activation, % at 6.8 µM; 1.4% of 370,000 active;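 active = activation above the mean of all tested compounds plus 3 SD, cut at about 5.5% in these data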;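 note: 100% = response to 3 µM Δ7-dafachronic acid high control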
DAX1 inh-1: NR0B1 (DAX1) inhibition | HEK293 Gal4-DAX1 luciferase reporter, luminescence | inhibition, % at 6.75 µM | 0.99% of 340,000 active;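 active = inhibition above the mean over all tested compounds plus 3 SD, cut at about 4.2% in these data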;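 note: 0% = DAX1-transfected cells with DMSO and 100% = empty-vector control cells with DMSO; inhibition shows as a rise in luminescence from relieved DAX1 repression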
Target sequence (P51843 207-470 limits assumed): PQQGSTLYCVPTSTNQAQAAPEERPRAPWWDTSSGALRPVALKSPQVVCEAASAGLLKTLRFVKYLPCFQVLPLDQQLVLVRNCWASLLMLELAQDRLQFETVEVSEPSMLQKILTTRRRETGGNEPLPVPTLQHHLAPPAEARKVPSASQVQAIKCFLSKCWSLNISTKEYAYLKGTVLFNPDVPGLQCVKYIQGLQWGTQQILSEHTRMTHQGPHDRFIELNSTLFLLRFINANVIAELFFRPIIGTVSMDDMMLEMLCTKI
FXN GAA850 act: activators of GAA850 frataxin (FXN) promoter | HEK293 lucGAA850 FXN promoter luciferase reporter, 24 h; percent of 10 µM SAHA response | activation, % at 6 µM | 0.56% of 360,000 active | AID 540364;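 active = activation above the average of all compounds screened plus 3 SD, cutoff fixed separately per campaign, cut at about 7.5% in these data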;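 note: 0% = DMSO wells and 100% = 10 µM SAHA wells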
hgDAF12 agonist: agonists of H. glycines DAF-12 nuclear receptor. 1.8% of 370,000 active. HEK293 GAL4-hgDAF12 UAS-luciferase reporter, agonist luminescence; normalized to butyrate control. AID 687014. activation, % at 6.8 µM;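 active = activation above a cutoff set at the mean of all screened compounds plus 3 SD, cut at about 10% in these data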;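 note: 0% = DMSO wells and 100% = sodium butyrate wells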
DAX1 inh-2: DAX1 (NR0B1) inhibition, primary screen; HEK293T StAR-luciferase reporter, SF-1/DAX-1 repression relief; inhibition, % at 6.8 µM; 1.1% of 370,000 active; AID 652010;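 active = inhibition above the mean over all tested compounds plus 3 SD, cut at about 3.6% in these data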;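 note: 0% = DAX-1 cells with DMSO and 100% = cells lacking DAX-1 with DMSO; higher inhibition means more luminescence from relief of DAX-1 repression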
ssDAF-12 act: S. stercoralis DAF-12 activation, primary screen | HEK293 ssDAF-12/GRIP1 lit1-tk-luc reporter, luminescence; % of 3 µM dafachronic acid response | activation, % at 6.8 µM | 1% of 370,000 active;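 active = activation above the mean over all tested compounds plus 3 SD, cut at about 0.9% in these data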;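 note: 0% = DMSO-only wells and 100% = 3 µM delta7-dafachronic acid wells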
LXRb hcDAF ctr: counter-screen for hcDAF-12 agonists: agonists of human LXR-beta. shares compounds with hcDAF12 agonist. HEK293 Gal4-LXR tk-luc reporter, luminescence, 24 h; normalized: DMSO 0%, positive control 100%. activation, % at 6.8 µM. 3,400 tested, under 10 active. AID 743027;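 active = mean percent activation of the reporter above a cutoff set as the average over tested compounds plus their standard deviation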
hcDAF12 conf: confirmation of H. contortus DAF-12 agonists; shares compounds with hcDAF12 agonist; HEK293 hcDAF-12 lit1-tk-luc reporter, luminescence; % of Δ7-dafachronic acid response; activation, % at 6.8 µM; 61% of 3,400 active; AID 743032;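 active = mean activation across triplicate tests above the threshold derived from the earlier primary screen, cut at about 5.5% in these data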;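 note: 0% = DMSO only wells and 100% = 3 µM Δ7-dafachronic acid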
An asterisk follows results filed as active; / = not tested or not shown. Sampled rows, rich in hits. Any-hit rate of the full collection: about 4.5%.

SMILES | hcDAF12 agonist | DAX1 inh-1 | FXN GAA850 act | hgDAF12 agonist | DAX1 inh-2 | ssDAF-12 act | LXRb hcDAF ctr | hcDAF12 conf
c1ccc(-c2cc(-c3nnc4sc(Cc5cccs5)nn34)[nH]n2)cc1 | -2 | / | / | -1 | 0 | -1 | / | /
CCCC(=O)Nc1nnc(SCC(=O)Nc2ccc3c(c2)OCO3)s1 | 0 | -1 | 3 | 2 | -1 | -1 | / | /
Cc1cc(C)cc(N=Cc2[nH]c3ccc(Br)c(Cl)c3c2O)c1 | 35* | -1 | 2 | -3 | -1 | 0 | 0 | -1
O=c1c2ccccc2nnn1CSc1ccc2ccccc2n1 | 1 | 1 | 4 | 0 | 0 | -2 | / | /
Cc1cc(NC(=S)NC(=O)C2CC2)ccc1Br | 8.8* | 4.9* | 5 | 10 | 1 | 0 | 0 | 6.3*
Cc1ccc2sc(NC(=O)CSc3nc(C)cc(C)c3C#N)nc2c1 | 11* | 1 | 7 | 12* | 4.0* | 0.9* | 1 | 11*
Cc1noc(C(=O)Nc2cc(Cl)ccc2O)c1Cl | 7.4* | 0 | 1 | 0 | 0 | 0 | 0 | 5
O=C(NNC(=O)c1cc2ccccc2cc1O)NC1CCCCC1 | 0 | 0 | 1 | 0 | 0 | -1 | / | /
O=C(c1ccc(-c2nc3ccccc3s2)o1)N1CCN(c2ccccc2O)CC1 | 6.8* | -1 | 1 | 3 | 0 | 0 | 0 | 4
O=C1NCCCC1C(=O)N/N=C/c1ccccc1O (configuration not stated) | 7.5* | 3 | 0 | 2 | 0 | 0 | 0 | 2
C=CCN(CC#CC1=CCCCC1)Cc1ccccc1 | -2 | / | / | 2 | 0 | -1 | / | /
O=C(Nc1ccccc1)c1cn2ccccc2n1 | 7.0* | -4 | -1 | 10 | 3 | 0 | 1 | 5
CCC(C)c1ccc(Nc2ncccc2C#N)cc1 (configuration not stated) | 7.7* | 1 | 2 | 7 | 0 | 0 | 1 | 8.6*
COc1cccc(C2CC=C(C(=O)O)CN2S(=O)(=O)c2ccc(C)cc2)c1 (configuration not stated) | 0 | / | / | -1 | 0 | 0 | / | /
CCOC(=O)c1c(/N=C/c2ccc(OC)cc2O)sc2c1CCN(C)C2 | -2 | 0 | 2 | -2 | -1 | -2 | / | /
COC(=O)C1CN(Cc2ccc(OC)cc2)CCS(=O)(=O)N1Cc1cn(CCOC(C)=O)nn1 (configuration not stated) | 1 | / | / | -4 | 0 | -1 | / | /
Cc1cc(C)n2nc(-c3ccc(Cl)cc3)cc2n1 | 13* | 4 | 4 | 11* | 1 | 1.9* | 1 | 12*
CCOC(=O)[C@]12CCCC=C1N(Cc1ccc(OC)cc1)C(=O)[C@@H]2CC(=O)N1CCN(C(=O)c2ccco2)CC1 | -3 | / | / | -3 | 1 | -1 | / | /
Cc1ccc(CN=C2Nc3ccccc3CS2)cc1 | 9.7* | 1 | 3 | 15* | 4.1* | 0 | 2 | 10*
COc1ccc2c3n([n+]([O-])c2c1)CCN=C3c1cc(Cl)c(N)c(Cl)c1 | 1 | -1 | 2 | 1 | -1 | -1 | / | /
O=C1C(C=Nc2ccccc2)=C(O)c2ccccc21 | 16* | -1 | 1 | 13* | 4.5* | 1.8* | 2 | 11*
Cc1nc2cc(-c3ccc(Cl)cc3)nn2c(NCCN(C)C)c1C | 13* | 2 | 5 | 6 | 1 | 1.5* | 0 | 7.5*
CC(=O)Oc1ccc(/C=C2/CCc3ccccc3C2=O)cc1 | 7.3* | -3 | 2 | 7 | 2 | 1 | 1 | 5
CC(=O)CSc1nnc(-c2ccc(S(=O)(=O)N3CCCC3)cc2)n1C | 1 | 1 | 0 | 0 | 0 | -1 | / | /
CN(C)c1ccc(N=Cc2nc(-c3ccccc3)oc2OC(=O)c2ccccc2)cc1 | 6.8* | 1 | 4 | 13* | 2 | -1 | 0 | 4
